Consider ten compounds from publication PMC5540273 (PLoS ONE, 2017).

Some test systems named below: TNNI3K; TRKB; TRPM6; TSSK1B; TSSK3; TTK; TXK.
Holding throughout (conditions): concentration: 1 μM, replicates: in singlicate; n = 1
The test system of a further assay is T1, TRKA.
T1 construct: gene NTRK1

Another assay has as its system T2, TRKC.
T2 construct: gene NTRK3

The subject of assay [1] is TYK2(JH1domain-catalytic).
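Further: KINOMEscan kinase panel screen.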

Turning to `c1ccc(-c2n[nH]cc2Nc2ccnc3ccccc23)nc1` [GW694077], the “%Inh” value with TNNI3K was 0%; in the assay on TRKA it was 74%; in the assay on TRKB it was 26%; in the assay on TRKC it was 21%; in the assay on TRPM6 it was 15%; in the assay on TSSK1B, 12%. Moreover, the “%Inh” value with TSSK3 was found to be 28%; in the assay on TTK, 64%; in the assay on TXK, 0%; in assay [1], 92%.

As for `CCS(=O)(=O)c1ccc(OC)c(Nc2nccc(-c3c(-c4cccc(NC(=O)c5c(F)cccc5F)c4)nn4ncccc34)n2)c1` [GSK326180], the “%Inh” value in the assay with TNNI3K was 15%; in the assay on TRKA it was 0%; in the assay on TRKB, 5%; in the assay on TRKC it was 0%; with TRPM6, 55%; in the assay with TSSK1B, 23%. In addition, the “%Inh” value in the assay on TSSK3 is 12%; in the assay with TTK, 0%; in the assay on TXK, 15%; in assay [1] it was 0%.

Turning to `O=C(Nc1cccc(-c2nn3ncccc3c2-c2ccnc(Nc3ccccc3)n2)c1)c1c(F)cccc1F` [GSK198271], the “%Inh” value in the assay on TNNI3K is listed as 36%; in the assay on TRKA, 0%; in the assay on TRKB it was 0%; with TRKC it was 0%; with TRPM6, 55%; with TSSK1B it was 0%. In addition, the “%Inh” value with TSSK3 amounted to 18%; in the assay with TTK it was 7%; in the assay on TXK, 84%; in assay [1] it was 7%.

Consider `COc1cc2c(cc1OCCN1CCNCC1)ncc1c3ccc(C#N)cc3[nH]c21`, for which the “%Inh” value is 0% in the assay on TNNI3K; 99.8% in the assay on TRKA; 94.1% with TRKB; 77% in the assay on TRKC; 100% in the assay on TRPM6; 22% in the assay with TSSK1B. In addition, the “%Inh” value in the assay on TSSK3 is listed as 15%; in the assay on TTK, 0%; in the assay on TXK, 11%; in assay [1], 50%.

Turning to `Cc1occc1-c1ncc(OC[C@@H](N)Cc2c[nH]c3ccccc23)cc1-c1ccc2[nH]nc(C)c2c1.O=C(O)C(F)(F)F` [GSK682037], the “%Inh” value is 5% in the assay with TNNI3K; 33% in the assay on TRKA; 13% in the assay on TRKB; 0% with TRKC; 0% in the assay with TRPM6; 16% with TSSK1B. The “%Inh” value with TSSK3 amounted to 13%; with TTK, 22%; with TXK, 47%; in assay [1] it was 7%.

With `O=C(Nc1cccc(-c2nn3ccccc3c2-c2ccnc(Nc3cccc(F)c3)n2)c1)c1c(F)ccc(F)c1Cl` [GSK357952], the “%Inh” value in the assay with TNNI3K is 0%; with TRKA it was 11%; with TRKB it was 0%; in the assay on TRKC it was 0%; in the assay on TRPM6, 32%; in the assay with TSSK1B, 0%. Besides, the “%Inh” value with TSSK3 worked out at 6%; in the assay with TTK, 28%; in the assay with TXK it was 67%; in assay [1] it was 11%.

With `Cc1ccc(C(=O)N2CC[C@@H](O)C2)cc1-n1c(C)cc(OCc2ccc(F)cc2F)c(Br)c1=O`, the “%Inh” value in the assay with TNNI3K, in the assay with TRKA, in the assay on TRKB, in the assay with TRKC, in the assay with TRPM6 and with TSSK1B was 0% each time. In addition, the “%Inh” value with TSSK3 was 0%; in the assay with TTK, 3%; in the assay with TXK, 0%; in [1] it was 0%.

Take `Cc1cccc(NC(=O)Nc2ccc(Oc3ncnc4ccn(C)c34)cc2)c1`: the “%Inh” value with TNNI3K was 0%; with TRKA it was 20%; with TRKB it was 35%; in the assay with TRKC, 57%; in the assay on TRPM6 it was 0%; in the assay with TSSK1B it was 19%. For the same compound, the “%Inh” value (in the assay on TSSK3; in the assay with TTK; in the assay with TXK; in assay [1]) was 0% each time.

Turning to `Cc1ccc(C)c(NC(=O)NC2CCN(c3ccnc(Nc4ccc(F)cc4)n3)C2)c1` (stereo not shown) [GSK1379720], the “%Inh” value with TNNI3K was found to be 4%; in the assay with TRKA, 0%; in the assay with TRKB, 51%; in the assay on TRKC it was 65%; with TRPM6, 14%; in the assay with TSSK1B, 0%. The “%Inh” value in the assay with TSSK3 worked out at 15%; in the assay with TTK, 13%; with TXK, 16%; in assay [1], 36%.

Consider `CCCCc1nn2ncccc2c1-c1ccnc(Nc2ccc(N3CCN(C)CC3)cc2)n1` [GW684941], for which the “%Inh” value with TNNI3K is 41%; in the assay on TRKA, 88%; with TRKB, 78%; in the assay with TRKC, 66%; in the assay with TRPM6 it was 61%; in the assay with TSSK1B it was 9%. Moreover, the “%Inh” value is on record as 7% in the assay on TSSK3, 50% in the assay with TTK, 74% in the assay on TXK and 44% in assay [1].
